Consider 9 compounds from PubChem BioAssay (NCI).

Holding throughout (assay): NCI-60 one-dose screen, 48 h (100 = growth as untreated, 0 = no growth, -100 = all killed)
Holding throughout (conditions): 10 µM unless noted

In test [1] the test system is K-562 leukemia.
Test [2] deals with MALME-3M melanoma.
Test [3] deals with MDA-MB-231 breast.
Test [4] has as its system RXF 393 renal.
Test [5] concerns SF-268 CNS.
Test [6] has as its system SF-295 CNS.
Test [7] deals with SF-539 CNS.
Test [8] concerns UACC-257 melanoma.
Test [9] relates to M14 melanoma.
In test [10] the test system is HCT-15 colon.
Test [11] concerns HT29 colon.
Test [12] has as its system SNB-75 CNS.
In test [13] the test system is SNB-19 CNS.
Test [14] deals with PC-3 prostate.
Test [15] relates to SK-MEL-5 melanoma.
In test [16] the test system is UACC-62 melanoma.
Test [17] has as its system LOX IMVI melanoma.
For test [18], the system named is SK-MEL-2 melanoma.
The subject of test [19] is SK-MEL-28 melanoma.
The test system of test [20] is U251 CNS.

Compounds without any hit were thinned out: in the full panel of roughly 83,000, 20% have a hit.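 Results are percent growth after 48 hours of single-concentration exposure. 100 means growth as in untreated cells, lower positive values show inhibition; negative values down to -100 show cell death.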 Values without a mark were called inactive. Activity calls are given as the source filed them. The calls were made as follows: active = growth percent below 10; inactive = the rest.

Regarding `CN(C)CCCOc1c2ccccc2nc2c1oc1ccc(Cl)cc12`, the growth is -14.3% (active) in test [1]; -8.62% (active) in test [2]; 7.86% (active) in test [3]; -74.1% (active) in test [4]; 14.6% in [5]; 5.01% (active) in test [6]. Further, the growth was 6.92% (active) in test [7]; 20% in test [8]; -87.3% (active) in test [9]; -21.4% (active) in [10]; -43.4% (active) in test [11]; 5.58% (active) in test [12]. In addition, the growth in test [13] was 16.1%; in test [14], 5.23% (active); in test [15], -16% (active); in [16], -49.7% (active); in test [17] it was -85.1% (active); in [18] it was 9.55% (active).

For `O=C(CCN1C(=O)/C(=C/c2ccccc2F)SC1=S)N1CCOCC1`, the growth in [1] was 32.2%; in test [2], 74.1%; in test [3], 71%; in test [4] it was 41.2%; in [5] it was 101%; in test [6], 97.8%. Also, the growth is 87.8% in [7]; 89.8% in [8]; 80.5% in [9]; 45.5% in test [10]; 87.1% in test [11]; 94% in test [12]. The growth in test [13] is 99%; in test [14], 108%; in test [15] it was 96.9%; in test [16], 82.7%; in test [17] it was -34.1% (active); in test [19], 85.1%. The growth in test [18] was 113%.

Consider `Nc1cc(-c2c[nH]c3ccccc23)nc2cc(-c3c[nH]c4ccccc34)nn12`, for which the growth in test [1] was 4.17% (active); in test [2] it was 64.5%; in test [3], 48.2%; in test [4], 38.2%; in test [5], 75.2%; in test [6] it was 34.8%. In addition, the growth in [7] is 32.4%; in [8], 70.2%; in [9] it was 29.3%; in test [10] it was 6.35% (active); in [11], 9.63% (active); in test [13], 86.2%. Moreover, the growth in test [20] is 29.7%; in test [14], 60.6%; in [15], 45.6%; in test [16], 87.5%; in test [17], -25.2% (active); in [19], 59.6%. In test [18], the growth is 96%.

For the compound `Nc1c(C(=O)c2ccc(Br)cc2)oc2nc(-c3cnccn3)cc(-c3cccs3)c12`, the growth in [1] was 92.7%; in [2], 102%; in test [3], 101%; in [4], 96.6%; in test [5], 104%; in [6] it was 99.6%. The growth in [7] is 98.8%; in test [8], 103%; in [9], 98.9%; in test [10], 97.7%; in test [11], 111%; in [12], 98.3%. Also, the growth is 97.1% in test [13]; 96.3% in test [14]; 98% in [15]; 93.7% in test [16]; 107% in test [19]; 113% in [18].

On to `O=c1[nH]c2ccccc2cc1CSc1ccccc1Nc1nccc(-c2ccc(C(F)(F)F)cc2)n1`, for which the growth in test [1] was 58.6%; in test [2] it was 63.6%; in [3] it was 69%; in test [4] it was 2.21% (active); in test [5] it was 70.4%; in [6] it was 72.7%. Further, the growth is 45.5% in test [7]; 104% in test [8]; 92.1% in test [9]; 69.1% in test [10]; 56.1% in test [11]; 66.4% in [12]. Besides, the growth in test [13] is 59.6%; in [14], 56.6%; in test [15], 96.2%; in test [16], 70.4%; in test [17], 19.8%; in test [18] it was 89.8%.

Take `Cc1cc2nc3c4cc(Cl)ccc4n(CC(=S)NCCN(C)C)c3nc2cc1C`: the growth was -43.6% (active) in test [1]; -49.2% (active) in [2]; -71.8% (active) in test [3]; -67.8% (active) in test [4]; 26.8% in test [5]; -50.4% (active) in [6]. Also, the growth in [7] was -94.3% (active); in [8], -17.2% (active); in test [9], -90.1% (active); in test [10], -76.3% (active); in test [11], -32% (active); in test [12] it was -19.1% (active). The growth in test [13] is 4.89% (active); in test [14], -30.1% (active); in test [15] it was -10.3% (active); in test [16], -67.1% (active); in test [19], -91.3% (active); in test [18], 70.7%.

As for `Cc1ccc(CNS(=O)(=O)/N=C2\NC(=O)NC2=C(Cl)Cl)cc1`, the growth is 27.7% in [1]; 94.7% in test [2]; 40.3% in test [3]; 96.9% in test [4]; 61.8% in test [5]; 4.1% (active) in test [6]. Further, the growth in [7] was 1.74% (active); in [8], 60.2%; in test [9] it was 87.2%; in test [10], 95.3%; in test [11], 15.7%; in test [12], -2.97% (active). The growth is 46.9% in test [13]; 38.9% in [14]; 77.3% in test [16]; 83.8% in test [19]; 28.8% in test [18].

As for `COc1cc(/C=C/C(=O)c2ccc(C(F)(F)F)cc2)ccc1Oc1nc(NCCO)nc(N2CCOCC2)n1`, the growth was 6.49% (active) in [1]; 85.7% in test [2]; 92.9% in [3]; 90.8% in [4]; 87.3% in [5]; 96% in test [6]. For the same compound, the growth in test [7] is 98.2%; in [8], 97.4%; in [9], 97.6%; in test [10], 70.5%; in test [11], 96.2%; in [12], 91.4%. Further, the growth in test [13] is 87.6%; in test [14] it was 87.2%; in test [15] it was 94%; in [16], 78.7%; in test [18], 98.8%.

On to `CCOc1ccc([C@H]2C(C(=O)c3ccc(Cl)cc3)C3(N[C@@H]2c2ccccc2)C(=O)Nc2ccc(Br)cc23)cc1` (stereo partly specified), for which the growth is 14.2% in [1]; 64.8% in test [2]; 11% in test [3]; 16.6% in test [4]; 28.9% in test [5]; 37.8% in test [6]. Further, the growth in test [7] is 48.8%; in test [8], 68.5%; in [9], 37.6%; in test [10] it was 33.4%; in [11], -27.1% (active); in [12], 26.9%. Further, the growth was 47.6% in test [13]; 13.8% in test [14]; 51.4% in test [16]; 75.2% in test [19]; 56.6% in test [18].
